Source: PubChem BioAssay (National Center for Advancing Translational Sciences (NCATS))
Pf growth 48h: inhibits P. falciparum growth in the first generation, 48 h | P. falciparum luciferase growth in erythrocytes, 48 h | Potency, µM (doses to about 28.7 µM), inactives show at the highest dose activity change, negative = inhibition, most hits filed as inhibitors | 5.9% of 310,000 active | AID 504832; note: potency is the fitted concentration of half-maximal effect; % is set by controls: 0 for no effect and ±100 for the full control effect
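Growth was read as firefly luciferase luminescence after a 48 h, 37 C, 5% CO2 exposure of compounds to reporter-bearing P. falciparum cultures (0.1% parasitemia, 2% hematocrit final) in Albumax-supplemented RPMI 1640.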
HCV inhibitor: inhibitors of hepatitis C virus infection; Huh7.5.1 HCVcc-Cre infection, luciferase reporter, 44 h; AID 651820; 3.4% of 340,000 active; Potency, µM (highest dose often 41.8 µM), for the others: at the top dose activity change, negative = inhibition, hits mostly inhibitors; note: potency is the fitted concentration of half-maximal effect; % is set by controls: 0 for no effect and ±100 for the full control effect
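Whole-lifecycle infectious HCVcc-Cre system; cells 1,000/well, compound then virus (~0.5 moi) added 4 h after plating, 44 h culture. Luciferase read 15 sec following 15 min substrate incubation, room temp.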
SARS PLP yeast: SARS-CoV PLP inhibition in yeast; S. cerevisiae expressing SARS-CoV PLpro, growth rescue; Potency, µM (doses to about 32.9 µM), for the others: at the highest dose activity, positive = growth rescue, hits mostly activators; 0.19% of 330,000 active; AID 485353; calls by dose curve; note: potency is the fitted concentration of half-maximal effect; 0% is about no effect; nearly all actives have a fitted effect of over 55% in size
HCMV antiviral: inhibitors of human cytomegalovirus | HFF cells, HCMV-luciferase reporter, 72 h; stronger effect = lower value | activity change, negative = inhibition, % at 57.5 µM | 4.5% of 410,000 active; in the data active = activity change below about -60%; inconclusive = no clear call, values can overlap the other calls; inactive = above about -39%; note: % is set by controls: 0 for no effect and ±100 for the full control effect
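Steps: HFFs plated, 16 h 37C; compounds added; HCMV-luciferase added to MOI 1 PFU/cell; 72 h 37C; OneGlo reagent, 5 min room temperature; luminescence read, normalized to controls.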
Sm TGR block: inhibitors of Schistosoma mansoni thioredoxin glutathione reductase; Q962Y6; Potency, µM (doses to about 114 µM), inactives show at the highest dose activity change, negative = inhibition, actives largely listed as inhibitors; 3% of 360,000 active; purified TGR, DTNB reduction, TNB absorbance 405 nm; note: potency is the fitted concentration of half-maximal effect; % is set by controls: 0 for no effect and ±100 for the full control effect; nearly all actives have a fitted effect of over 60% in size
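Kinetic colorimetric format: TGR-catalysed, NADPH-driven DTNB reduction monitored via TNB absorbance. Enzyme dispensed at 20 nM; compound exposure 15 min at room temperature before reaction start.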
Pf growth 96h: inhibits malaria parasite growth, 96 h | P. falciparum luciferase reporter growth, 96 h | Potency, µM (highest dose often 28.7 µM), for inactives: at the top dose activity change, negative = inhibition, usual class: inhibitors | 6.9% of 320,000 active; note: potency is the fitted concentration of half-maximal effect; % is set by controls: 0 for no effect and ±100 for the full control effect
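Infected RBCs, 2% Hct / 0.05% parasitemia final; luciferase-reporter P. falciparum; cpd 96 h, 37 C, 5% CO2; luciferase detection reagent; luminescence.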
* = called active by the depositor; u = inconclusive; x = not tested or not shown. Compounds with a hit are over-represented: about 15% of the library has one in this group of screens. Unless noted, calls come from the whole dose curve; as a rule, active = well fitted curve in the direction sought with a large enough effect; inconclusive = small, poorly fitted or top-dose-only effect, or another doubt; inactive = no such curve, though single readings can be large; an effect the other way counts as inactive or inconclusive.

SMILES | Pf growth 48h | HCV inhibitor | SARS PLP yeast | HCMV antiviral | Sm TGR block | Pf growth 96h
Cc1ccc(C23OC(=O)C(C)(C)C2OC(=O)C3(C)C)cc1 (stereo unspecified) | 9.3µM* | 3% | 11% | -23 | -20% | 13µM*
O=C(NCCc1ccccc1)C1CCCN(S(=O)(=O)c2cccc3nsnc23)C1 (stereo unspecified) | -17% | -21% | 23% | -8 | -4% | 1.2µM*
O=C(CSCc1cccc(Cl)c1)Nc1ccccc1-c1ccccc1 | -22% | -15% | -40% | -63* | 7% | 11%
CC(=O)c1ccc(NC(=O)Nc2ccc3snnc3c2)cc1 | x | x | x | 53 | 2% | x
Cc1ccc(-c2nc3c(c(=O)c4ccccc4n3C)c(=O)n2Cc2ccco2)cc1 | u | u | 1% | -14 | 32µM* | u
CCCCCCOc1ccc(NC(=O)CC2C(=O)N(CC)C(=S)N2Cc2ccco2)cc1 (stereo unspecified) | -20% | u | -31% | -90* | -4% | 3%
CSc1ccc(S(=O)(=O)N2CCC(C(=O)NCC3CCCO3)CC2)cc1 (stereo unspecified) | 0% | 10% | 1% | -21 | 2% | 7%
CC(=O)N1CCN(c2ccc(NCc3ccc(Br)o3)cc2)CC1 | u | x | 5% | -62* | u | u
Cc1nc(C(=O)N/N=C/c2[nH]ncc2Br)cs1 | 1.7µM* | -9% | -1% | 17 | 4% | 1.5µM*
CCOc1cc2c(cc1C=O)OC(C)C2 (stereo unspecified) | 16% | -8% | -3% | 0 | 9% | u
CC1c2cc3c(cc2CCN1C(=O)c1ccc(Br)cc1)OCCCO3 (stereo unspecified) | -21% | -5% | -4% | -15 | -5% | u
Cc1cc(NC(=O)CCN2CCCCC2)ccc1Br | 10% | -20% | -9% | 5 | -2% | 2.6µM*
O=C(NNC(=O)c1sccc1-n1cccc1)Nc1ccc(F)cc1 | u | 5% | -8% | -38 | -32% | 11%
O=C(CN1CCCN(Cc2cccc(F)c2)S1(=O)=O)Nc1ccc2c(c1)OCCO2 | x | x | x | -12 | 5% | x
CCCCC(=O)NC(N1CCCCC1)C(Cl)(Cl)Cl (stereo unspecified) | 58% | 0% | 16% | 34 | 11µM* | 182%
CCCNC(=O)Cn1cnc2sc(C(=O)N3CCN(CCC)CC3)c(C)c2c1=O | -1% | 6% | 3% | 6 | 3% | 0.37µM*
Cc1ccccc1CN1CCCN(CC(=O)Nc2ccc3c(c2)OCCO3)S1(=O)=O | x | x | x | -17 | -4% | x
Cc1ccc(C(=O)N2CCN(c3ccc(F)cc3)CC2)cc1S(=O)(=O)N1CCCCC1 | u | x | -7% | -84* | 2% | 9.3µM*
Cc1ccc(N(CCC(=O)O)S(=O)(=O)c2ccccc2)cc1 | -16% | 15% | -8% | -21 | 6% | 32%
CC(=O)N1CCCN(Cc2cn(-c3ccc(C)cc3)nc2-c2cccc(C)c2)CC1 | 9.3µM* | -16% | 0% | -33 | 13% | u
Cc1ccc2c(CNCCc3ccc(Cl)cc3)c(C(=O)O)n(Cc3ccc(F)cc3)c2c1 | x | x | x | -106* | -2% | x
CC1=CC(c2ccc(Cl)cc2)n2nc(NC(=O)c3ccccc3)nc2N1 (stereo unspecified) | u | -7% | 6% | -10 | 45µM* | x
Cc1ccc(N(CC(=O)NC(C)C)C(=O)CCC(=O)Nc2nccs2)cc1 | 2% | 3% | 13% | 19 | -23% | -30%
COc1ccc(Cn2c(C)c(C)c(C#N)c2NC(=O)Nc2cccc(C)c2)cc1 | 3% | -20% | -3% | -67* | -26% | 6%
Cn1c(SCc2ccc(F)cc2)nc2ccc(C(=O)NCc3cccc(Cl)c3)cc21 | x | x | x | -23 | 1% | x
CN1CCN(C(=O)CN2C(=O)COc3ccc(S(=O)(=O)N4CCOCC4)cc32)CC1 | -1% | 16% | 11% | 35 | -17% | 5.2µM*
Nc1ncnc2c1ncn2[C@@H]1O[C@H](C(=O)NCC2CCN(Cc3ccccc3)CC2)[C@@H](O)[C@H]1O | x | x | x | -9 | x | x
CC1(C)C(c2ccccc2)=[N+]([O-])CN1O | -8% | -5% | 6% | 18 | 2% | 44%
CCOC(=O)c1cccc(NC(=O)c2cnc(N3CCCCC3)c3ccccc23)c1 | x | x | x | -20 | 2% | x
